Measured values taken from ChEMBL document CHEMBL2218924, “A broad activity screen in support of a chemogenomic map for kinase signalling research and drug discovery” (Biochem J, 2013).

Assays:
[1] = biological target: T1, Dual specificity mitogen-activated protein kinase kinase 6 (Homo sapiens) (UniProt P52564); conditions: at 1 µM
T1 sequence (whole entry): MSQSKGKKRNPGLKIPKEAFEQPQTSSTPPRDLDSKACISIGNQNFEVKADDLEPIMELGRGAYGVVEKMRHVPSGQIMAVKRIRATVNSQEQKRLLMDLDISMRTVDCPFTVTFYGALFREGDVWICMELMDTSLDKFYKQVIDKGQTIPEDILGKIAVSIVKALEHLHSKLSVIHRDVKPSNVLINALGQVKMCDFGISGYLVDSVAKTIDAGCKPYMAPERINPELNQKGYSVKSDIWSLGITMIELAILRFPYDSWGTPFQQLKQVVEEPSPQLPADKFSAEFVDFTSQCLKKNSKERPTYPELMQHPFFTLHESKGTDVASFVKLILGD

[2] = biological target: T1, Dual specificity mitogen-activated protein kinase kinase 6 (Homo sapiens); conditions: at 10 µM
[3] = biological target: Myosin light chain kinase, smooth muscle (Homo sapiens) (UniProt Q15746); conditions: at 1 µM
[4] = biological target: Myosin light chain kinase, smooth muscle (Homo sapiens) (UniProt Q15746); conditions: at 10 µM
[5] = biological target: Mitogen-activated protein kinase kinase kinase 9 (Homo sapiens) (UniProt P80192); conditions: at 1 µM
Chain of Mitogen-activated protein kinase kinase kinase 9 (Homo sapiens) (P80192 whole entry, looked up): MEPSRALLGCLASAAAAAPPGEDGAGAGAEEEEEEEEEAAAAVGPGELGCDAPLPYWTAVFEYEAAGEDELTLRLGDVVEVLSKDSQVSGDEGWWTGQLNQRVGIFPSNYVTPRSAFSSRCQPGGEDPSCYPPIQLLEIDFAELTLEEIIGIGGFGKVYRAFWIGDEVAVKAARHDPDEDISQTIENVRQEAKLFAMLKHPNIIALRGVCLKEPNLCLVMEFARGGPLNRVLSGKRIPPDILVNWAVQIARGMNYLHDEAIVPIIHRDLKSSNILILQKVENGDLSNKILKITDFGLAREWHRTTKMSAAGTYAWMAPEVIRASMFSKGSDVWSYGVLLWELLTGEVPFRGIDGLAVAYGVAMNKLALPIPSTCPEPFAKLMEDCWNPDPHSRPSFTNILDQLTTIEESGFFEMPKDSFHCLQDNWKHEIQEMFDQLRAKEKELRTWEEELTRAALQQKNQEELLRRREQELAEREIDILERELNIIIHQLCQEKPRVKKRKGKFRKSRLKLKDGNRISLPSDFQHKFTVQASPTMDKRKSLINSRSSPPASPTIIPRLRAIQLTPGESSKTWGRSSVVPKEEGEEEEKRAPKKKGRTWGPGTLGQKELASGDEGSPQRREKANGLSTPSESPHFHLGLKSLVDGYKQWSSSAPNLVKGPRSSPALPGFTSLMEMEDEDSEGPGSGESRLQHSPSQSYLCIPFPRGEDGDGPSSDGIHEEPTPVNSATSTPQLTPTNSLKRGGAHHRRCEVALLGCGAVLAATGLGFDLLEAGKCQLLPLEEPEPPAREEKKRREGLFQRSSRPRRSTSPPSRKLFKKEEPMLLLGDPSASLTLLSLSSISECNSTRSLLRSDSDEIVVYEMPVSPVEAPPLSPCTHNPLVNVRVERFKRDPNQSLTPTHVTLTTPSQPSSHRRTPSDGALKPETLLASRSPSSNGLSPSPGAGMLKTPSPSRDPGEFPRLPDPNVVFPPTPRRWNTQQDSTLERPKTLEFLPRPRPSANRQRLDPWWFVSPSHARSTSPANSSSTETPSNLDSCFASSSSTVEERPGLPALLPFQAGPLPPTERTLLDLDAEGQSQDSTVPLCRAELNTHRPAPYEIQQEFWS

[6] = biological target: Mitogen-activated protein kinase kinase kinase 9 (Homo sapiens) (UniProt P80192); conditions: at 10 µM
[7] = biological target: Serine/threonine-protein kinase MRCK alpha (Homo sapiens) (UniProt Q5VT25); conditions: at 1 µM
Chain of Serine/threonine-protein kinase MRCK alpha (Homo sapiens) (Q5VT25 whole entry): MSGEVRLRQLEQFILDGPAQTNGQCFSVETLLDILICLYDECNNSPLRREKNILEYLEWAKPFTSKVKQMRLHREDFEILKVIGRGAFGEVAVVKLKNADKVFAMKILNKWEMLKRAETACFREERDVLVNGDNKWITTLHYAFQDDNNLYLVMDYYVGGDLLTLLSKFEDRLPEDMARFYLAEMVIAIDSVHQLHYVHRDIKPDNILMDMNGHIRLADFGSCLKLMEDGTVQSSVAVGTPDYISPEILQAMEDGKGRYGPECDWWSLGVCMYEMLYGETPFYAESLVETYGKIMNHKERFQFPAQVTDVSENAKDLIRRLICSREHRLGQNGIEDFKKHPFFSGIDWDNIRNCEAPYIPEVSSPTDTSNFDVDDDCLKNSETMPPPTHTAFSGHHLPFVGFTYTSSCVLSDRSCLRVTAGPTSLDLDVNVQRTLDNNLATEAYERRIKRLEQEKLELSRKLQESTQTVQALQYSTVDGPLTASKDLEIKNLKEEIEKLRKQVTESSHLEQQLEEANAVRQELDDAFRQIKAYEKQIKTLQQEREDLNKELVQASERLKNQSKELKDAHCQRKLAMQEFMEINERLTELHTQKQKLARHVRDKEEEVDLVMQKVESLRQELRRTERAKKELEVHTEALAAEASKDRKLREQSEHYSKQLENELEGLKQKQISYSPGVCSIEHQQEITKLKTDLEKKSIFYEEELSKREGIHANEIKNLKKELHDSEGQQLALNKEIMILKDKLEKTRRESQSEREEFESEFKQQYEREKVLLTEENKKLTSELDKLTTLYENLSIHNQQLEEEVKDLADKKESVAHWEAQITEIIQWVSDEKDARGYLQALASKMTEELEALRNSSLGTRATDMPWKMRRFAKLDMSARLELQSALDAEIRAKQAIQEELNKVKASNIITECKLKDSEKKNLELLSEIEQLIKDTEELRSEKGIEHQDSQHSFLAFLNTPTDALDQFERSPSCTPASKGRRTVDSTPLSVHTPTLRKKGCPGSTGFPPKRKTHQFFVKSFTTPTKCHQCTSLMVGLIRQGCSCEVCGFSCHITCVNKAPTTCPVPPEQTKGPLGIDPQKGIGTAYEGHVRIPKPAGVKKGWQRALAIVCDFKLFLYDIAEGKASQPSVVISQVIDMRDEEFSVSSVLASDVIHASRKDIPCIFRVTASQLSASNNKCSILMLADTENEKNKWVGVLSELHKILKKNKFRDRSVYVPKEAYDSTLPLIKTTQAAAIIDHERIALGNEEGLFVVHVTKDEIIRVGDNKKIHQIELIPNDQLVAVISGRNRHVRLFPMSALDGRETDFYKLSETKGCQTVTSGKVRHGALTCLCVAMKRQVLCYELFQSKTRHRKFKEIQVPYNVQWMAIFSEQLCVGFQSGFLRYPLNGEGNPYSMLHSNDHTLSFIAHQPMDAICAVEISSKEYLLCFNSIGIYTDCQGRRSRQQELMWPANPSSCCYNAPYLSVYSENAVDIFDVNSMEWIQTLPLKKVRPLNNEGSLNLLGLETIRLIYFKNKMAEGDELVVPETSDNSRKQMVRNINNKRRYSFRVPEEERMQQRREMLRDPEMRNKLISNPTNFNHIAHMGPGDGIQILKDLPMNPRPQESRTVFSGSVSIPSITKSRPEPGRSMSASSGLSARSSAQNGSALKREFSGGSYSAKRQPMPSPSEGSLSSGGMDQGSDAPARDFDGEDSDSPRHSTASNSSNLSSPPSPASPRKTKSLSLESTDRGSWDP

[8] = biological target: Serine/threonine-protein kinase MRCK alpha (Homo sapiens) (UniProt Q5VT25); conditions: at 10 µM
[9] = biological target: Serine/threonine-protein kinase MRCK beta (Homo sapiens) (UniProt Q9Y5S2); conditions: at 1 µM
[10] = biological target: Serine/threonine-protein kinase MRCK beta (Homo sapiens) (UniProt Q9Y5S2); conditions: at 10 µM
[11] = biological target: Ribosomal protein S6 kinase alpha-5 (Homo sapiens) (UniProt O75582); conditions: at 1 µM
Chain of Ribosomal protein S6 kinase alpha-5 (Homo sapiens) (O75582 whole entry, looked up): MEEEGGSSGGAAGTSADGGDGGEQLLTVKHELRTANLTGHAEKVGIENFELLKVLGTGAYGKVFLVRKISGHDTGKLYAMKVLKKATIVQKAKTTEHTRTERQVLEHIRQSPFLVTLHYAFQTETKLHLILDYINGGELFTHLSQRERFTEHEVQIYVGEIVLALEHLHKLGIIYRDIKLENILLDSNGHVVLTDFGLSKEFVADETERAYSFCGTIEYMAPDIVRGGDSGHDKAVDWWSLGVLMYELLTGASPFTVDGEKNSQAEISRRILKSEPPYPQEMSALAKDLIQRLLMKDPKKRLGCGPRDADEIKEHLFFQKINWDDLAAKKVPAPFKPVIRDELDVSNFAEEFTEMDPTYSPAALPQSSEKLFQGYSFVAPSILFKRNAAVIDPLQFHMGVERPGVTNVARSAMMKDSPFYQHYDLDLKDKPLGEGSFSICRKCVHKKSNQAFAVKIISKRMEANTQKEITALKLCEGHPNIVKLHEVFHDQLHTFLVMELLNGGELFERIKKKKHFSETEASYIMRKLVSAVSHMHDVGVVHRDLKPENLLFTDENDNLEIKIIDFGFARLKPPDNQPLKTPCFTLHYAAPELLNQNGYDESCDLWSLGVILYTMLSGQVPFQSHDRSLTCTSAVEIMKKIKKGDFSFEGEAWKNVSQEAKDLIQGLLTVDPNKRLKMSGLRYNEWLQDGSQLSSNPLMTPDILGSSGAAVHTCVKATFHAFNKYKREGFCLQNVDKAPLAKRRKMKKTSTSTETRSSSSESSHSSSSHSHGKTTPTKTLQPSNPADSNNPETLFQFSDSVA

[12] = biological target: Ribosomal protein S6 kinase alpha-5 (Homo sapiens) (UniProt O75582); conditions: at 10 µM
[13] = biological target: SRSF protein kinase 3 (Homo sapiens) (UniProt Q9UPE1); conditions: at 1 µM
Chain of SRSF protein kinase 3 (Homo sapiens) (Q9UPE1 whole entry): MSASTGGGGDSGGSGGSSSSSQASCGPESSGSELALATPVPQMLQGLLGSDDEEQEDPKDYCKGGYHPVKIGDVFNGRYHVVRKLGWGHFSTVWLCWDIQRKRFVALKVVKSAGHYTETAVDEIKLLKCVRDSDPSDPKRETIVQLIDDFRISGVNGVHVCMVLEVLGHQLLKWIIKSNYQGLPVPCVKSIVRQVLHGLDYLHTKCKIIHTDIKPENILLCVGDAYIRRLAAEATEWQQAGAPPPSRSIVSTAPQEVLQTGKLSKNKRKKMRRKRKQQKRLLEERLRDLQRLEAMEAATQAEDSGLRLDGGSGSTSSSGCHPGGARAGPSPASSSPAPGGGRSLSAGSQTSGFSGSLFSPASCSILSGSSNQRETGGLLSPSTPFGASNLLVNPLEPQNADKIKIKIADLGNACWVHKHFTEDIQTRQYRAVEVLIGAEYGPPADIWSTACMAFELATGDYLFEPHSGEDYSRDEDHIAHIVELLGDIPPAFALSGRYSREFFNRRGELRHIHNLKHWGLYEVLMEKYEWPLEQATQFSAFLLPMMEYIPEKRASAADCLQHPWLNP

[14] = biological target: SRSF protein kinase 3 (Homo sapiens) (UniProt Q9UPE1); conditions: at 10 µM
[15] = biological target: T2, Serine/threonine-protein kinase 4 (Homo sapiens) (UniProt Q13043); conditions: at 10 µM
T2 sequence (whole entry): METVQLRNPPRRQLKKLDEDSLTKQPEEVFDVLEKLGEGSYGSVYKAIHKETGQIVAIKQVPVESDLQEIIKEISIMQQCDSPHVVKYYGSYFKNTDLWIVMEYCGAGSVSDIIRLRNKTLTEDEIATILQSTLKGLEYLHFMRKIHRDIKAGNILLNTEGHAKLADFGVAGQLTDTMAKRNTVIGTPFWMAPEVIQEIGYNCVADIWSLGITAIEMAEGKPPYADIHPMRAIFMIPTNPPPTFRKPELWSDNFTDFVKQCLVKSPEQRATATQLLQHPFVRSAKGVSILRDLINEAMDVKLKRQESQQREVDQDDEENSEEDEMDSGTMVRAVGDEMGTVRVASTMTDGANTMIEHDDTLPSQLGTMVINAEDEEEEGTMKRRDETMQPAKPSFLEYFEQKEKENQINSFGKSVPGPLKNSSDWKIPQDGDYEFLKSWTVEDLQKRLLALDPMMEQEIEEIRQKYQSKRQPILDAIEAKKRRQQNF

[16] = biological target: T3, Dual specificity mitogen-activated protein kinase kinase 7 (Homo sapiens) (UniProt O14733); conditions: at 1 µM
T3 sequence (whole entry): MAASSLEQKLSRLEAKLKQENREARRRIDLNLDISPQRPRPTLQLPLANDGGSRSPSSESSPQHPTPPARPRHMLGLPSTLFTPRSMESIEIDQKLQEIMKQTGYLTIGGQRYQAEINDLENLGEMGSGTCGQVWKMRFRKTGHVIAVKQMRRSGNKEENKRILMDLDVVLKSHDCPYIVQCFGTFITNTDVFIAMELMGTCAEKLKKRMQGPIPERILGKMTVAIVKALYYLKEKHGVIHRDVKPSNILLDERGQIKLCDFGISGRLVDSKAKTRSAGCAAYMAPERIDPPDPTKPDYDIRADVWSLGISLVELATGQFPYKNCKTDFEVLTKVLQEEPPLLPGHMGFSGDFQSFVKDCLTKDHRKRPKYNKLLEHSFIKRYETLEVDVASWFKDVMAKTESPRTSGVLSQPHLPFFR

[17] = biological target: T3, Dual specificity mitogen-activated protein kinase kinase 7 (Homo sapiens); conditions: at 10 µM
[18] = biological target: Ribosomal protein S6 kinase alpha-4 (Homo sapiens) (UniProt O75676); conditions: at 1 µM
Chain of Ribosomal protein S6 kinase alpha-4 (Homo sapiens) (O75676 whole entry, looked up): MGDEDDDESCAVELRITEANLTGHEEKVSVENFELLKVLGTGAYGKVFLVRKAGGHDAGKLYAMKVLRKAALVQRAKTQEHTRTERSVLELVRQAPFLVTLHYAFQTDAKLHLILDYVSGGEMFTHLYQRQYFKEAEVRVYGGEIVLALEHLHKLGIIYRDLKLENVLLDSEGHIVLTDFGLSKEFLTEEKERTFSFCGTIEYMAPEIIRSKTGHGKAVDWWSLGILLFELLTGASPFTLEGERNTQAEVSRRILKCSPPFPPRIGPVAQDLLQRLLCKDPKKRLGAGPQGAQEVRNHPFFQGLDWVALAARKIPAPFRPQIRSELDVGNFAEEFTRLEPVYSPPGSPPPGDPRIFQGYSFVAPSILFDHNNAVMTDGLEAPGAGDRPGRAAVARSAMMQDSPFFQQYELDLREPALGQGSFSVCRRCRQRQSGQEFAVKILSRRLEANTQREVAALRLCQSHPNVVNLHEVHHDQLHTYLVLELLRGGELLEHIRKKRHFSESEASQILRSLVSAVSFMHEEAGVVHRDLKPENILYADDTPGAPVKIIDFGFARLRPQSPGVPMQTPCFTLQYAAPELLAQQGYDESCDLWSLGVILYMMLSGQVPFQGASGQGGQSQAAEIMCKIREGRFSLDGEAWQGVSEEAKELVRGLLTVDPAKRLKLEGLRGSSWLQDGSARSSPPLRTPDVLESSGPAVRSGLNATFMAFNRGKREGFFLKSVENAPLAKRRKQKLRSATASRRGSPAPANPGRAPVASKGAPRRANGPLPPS

[19] = biological target: Ribosomal protein S6 kinase alpha-4 (Homo sapiens) (UniProt O75676); conditions: at 10 µM
[20] = biological target: T2, Serine/threonine-protein kinase 4 (Homo sapiens); conditions: at 1 µM

Row | Structure (SMILES) | residual activity [1] | residual activity [2] | residual activity [3] | residual activity [4] | residual activity [5] | residual activity [6] | residual activity [7] | residual activity [8] | residual activity [9] | residual activity [10] | residual activity [11] | residual activity [12] | residual activity [13] | residual activity [14] | residual activity [15] | residual activity [16] | residual activity [17] | residual activity [18] | residual activity [19] | residual activity [20]
1 | COc1cc2ncnc(Nc3cccc(Cl)c3)c2cc1OC | 47% | 26% | 64% | 28% | 76% | 21% | 107% | 111% | 102% | 104% | 103% | 102% | 104% | 22% | 74% | – | – | – | – | –
2 | O=C1NC(=O)C(c2cn(CCCn3ccnc3)c3ccccc23)=C1Nc1ccccc1 | – | – | 53% | 23% | 16% | 5% | – | – | – | 41% | 39% | 6% | 100% | 67% | 13% | 102% | 121% | 22% | 4% | 41%
3 | O=C1C(Cl)=C(N2C(=O)CCC2=O)C(=O)c2ccccc21 | – | – | – | 75% | 96% | 91% | – | 94% | 100% | 97% | 101% | 123% | 98% | 98% | – | 67% | 78% | 96% | 91% | 76%
4 | COc1ccc(CNC(=O)Nc2ncc([N+](=O)[O-])s2)cc1 | – | – | – | 76% | – | – | 118% | 104% | – | – | 114% | 129% | – | – | 105% | – | – | – | – | 108%
5 | CCCCc1c(-c2ccc(OC)cc2)[nH]c2nccnc12 | 128% | 80% | 104% | 83% | 16% | 19% | – | 88% | 103% | – | 111% | 117% | 102% | 87% | 40% | – | – | – | – | 71%
6 | O=S(=O)(NCCNC/C=C/c1ccc(Br)cc1)c1cccc2cnccc12 | – | 69% | – | 63% | – | 74% | – | – | – | 66% | 19% | 3% | – | – | – | – | – | 9% | 2% | –
7 | CCCC(=O)Oc1ccc2[nH]c(C(=O)c3cc4ccccc4[nH]3)cc2c1 | 99% | – | 90% | 97% | 80% | 88% | 102% | 102% | 92% | 79% | – | 103% | – | 88% | 103% | 104% | 81% | 94% | 99% | 94%
8 | O=C1Nc2ccccc2/C1=C\c1c(Cl)[nH]c2ccccc12 | – | – | – | 11% | – | 62% | – | – | – | – | 100% | 71% | – | – | 63% | – | 77% | – | 59% | 51%
9 | Nc1nccc(-c2c(-c3ccc(F)cc3)ncn2C2CCNCC2)n1 | 80% | 3% | – | 82% | – | 48% | – | – | – | – | – | – | – | – | – | – | – | – | – | –
10 | COc1ccc(-c2cnc3c(-c4ccsc4)cnn3c2)cc1 | 73% | – | – | – | – | – | – | 99% | – | – | – | 94% | – | – | – | 74% | 86% | 95% | 95% | –
11 | COc1ccc2c(c1)c(C1=C(c3c[nH]c4ccccc34)C(=O)NC1=O)cn2CCCN(C)C | 110% | – | 51% | 15% | 63% | 15% | 74% | 80% | 80% | 41% | 37% | 4% | – | 52% | 25% | – | 104% | 39% | 5% | 64%
12 | CC(C)N(CCC(=O)c1ccc2ccccc2c1)Cc1ccccc1 | – | – | 81% | 83% | 86% | – | – | – | 82% | 77% | 126% | 123% | – | 85% | 84% | – | 38% | – | – | 87%
13 | O=C1NC(=O)C(c2c[nH]c3ccccc23)=C1c1c[nH]c2ccccc12 | – | – | 61% | 15% | 43% | 8% | – | – | – | – | 73% | 19% | – | 35% | 7% | 126% | 117% | 49% | 6% | 41%
14 | Nc1ncnc2[nH]nc(Nc3ccc(F)cc3)c12 | – | 74% | 100% | 78% | 60% | 12% | 117% | 106% | 95% | 106% | 117% | 97% | 98% | 76% | – | – | – | 92% | 74% | 72%
15 | COc1cc2c(cc1OC)-c1n[nH]c(Nc3cccc(F)c3)c1C2 | – | – | 73% | 60% | – | – | 116% | 129% | – | 100% | – | – | 114% | 66% | 73% | 109% | 131% | – | – | 83%
16 | Nc1nc(Nc2ccc(S(N)(=O)=O)cc2)nn1C(=O)c1c(F)cccc1F | – | – | 78% | 22% | 16% | 1% | – | – | – | – | – | – | 75% | 33% | 2% | 104% | – | – | – | 25%
17 | CCOc1nc(NC(=O)Cc2cc(OC)ccc2OC)cc(N)c1C#N | – | 62% | – | 78% | – | – | – | – | – | – | – | – | – | – | – | 11% | 4% | – | – | 80%
18 | CCCCc1c(-c2ccc(O)cc2)[nH]c2nccnc12 | 87% | 73% | 100% | 83% | 16% | 15% | – | – | – | – | – | – | – | – | 42% | – | – | 90% | 85% | 61%
